Tgondii IFNg: T. gondii growth inhibition with IFN-gamma, primary screen, cell-based. Toxoplasma gondii growth in IFN-gamma-treated host cells; stronger effect = lower value. activity change, negative = inhibition, % (no concentration beside the values). 3.8% of 69,000 active. AID 1259416, 2018; in the data active = activity change below about -70%, passing the limit was not always enough;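 note: host cells are HeLa cells infected with Toxoplasma gondii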
* marks the source's active call; other numbers are inactive results; i = inactive; ! = repeats disagree. This is one part of a sample in which hits are shown more often than they occur.

SMILES	Tgondii IFNg
Cc1csc(CN2C[C@H]3CN(C)CCO[C@@H]3C2)n1	2.7
Cc1ccc(C)c(NC(=O)c2cc3cccnc3n(Cc3ccc(Cl)cc3)c2=O)c1	19.5
O=C(Nc1ccc(F)cc1)c1c(O)c2cccnc2n(Cc2ccccc2)c1=O	254.8
CC(C)[C@@]1(NC(=O)[C@@H]2C[C@@H]3c4cccc5[nH]cc(c45)C[C@H]3N(C)C2)O[C@@]2(O)[C@@H]3CCCN3C(=O)[C@H](Cc3ccccc3)N2C1=O	-65.9
O=C1[C@H]2CCN(Cc3ccccn3)C[C@H]2OCCN1c1ccsc1	-7.1
Cc1ccc(F)cc1NC(=O)c1c(O)c2cccnc2n(Cc2ccccc2)c1=O	67.8
O=S(=O)(N[C@H]1CCO[C@]2(CCNC2)C1)C1CC1	-1.6
C=CCN1CCN(C2CCOC2)Cc2cccnc21 (stereo unspecified)	-56.9
CC[C@H]1CN2CCC1C[C@@H]2[C@@H](O)c1ccnc2ccc(OC)cc12 (stereo partly specified)	-78.2*!
CO[C@H]1CCN(C(=O)c2cc(C)on2)[C@H]2CN(CC3CC3)C[C@@H]12	5.5
Cc1ccc(CN2CCN3CC(OCc4cccnc4)CC3C2)s1 (stereo unspecified)	-4.1
O=C(NCc1cccs1)c1c(O)c2cccnc2n(Cc2ccccc2)c1=O	-110.5*
Oc1ccc2c(c1)[C@@]13CCCC[C@@]1(O)[C@@H](C2)N(CC1CCC1)CC3	14.9
C[C@H]1CCC/C=C/[C@@H]2C[C@H](O)C[C@H]2[C@H](O)/C=C/C(=O)O1	-76.6*
CC(NC(=O)c1c(O)c2cccnc2n(Cc2ccccc2)c1=O)c1ccc(F)cc1 (stereo unspecified)	-113.1*
CC(=O)OC1CC[C@@]2(C)C(CCC3C2CC[C@]2(C)C(C4=CC(=O)OC4)C(OC(C)=O)CC32O)C1 (stereo partly specified)	-79.6*
CCOCC12CCCOC1CCN(Cc1ccncc1)C2 (stereo unspecified)	7.2
COc1cccc2c1C(=O)c1c(O)c3c(c(O)c1C2=O)C[C@@](O)(C(=O)CO)C[C@@H]3O[C@H]1C[C@H](N2CCO[C@H](OC)C2)[C@H](O)[C@H](C)O1	-80.8*
N#Cc1ccccc1NC(=O)c1cc2cccnc2n(Cc2ccc(F)cc2)c1=O	23.0
C[C@@H]1CN2CCCC2CN1Cc1ccnc(N2CCCC2)n1 (stereo partly specified)	1.2
c1ccc(-c2ncc(CN3CCC4(CCNCC4)C3)cn2)cc1	-3.4
Cc1cc(C(=O)N2C[C@@H]3CN(Cc4ccsc4)CCO[C@@H]3C2)no1	7.5
O=C(NCc1ccccc1)c1c(O)c2cccnc2n(Cc2ccccc2)c1=O	-115.6*
CC(=O)[O][Hg][c]1ccccc1	-72.3*
FC(F)(F)c1cc(C2CCNCC2)n2ccnc2n1	12.8
SMILES	Tgondii IFNg
CCN(CC)CCCC(C)NC(=O)c1cc2cccnc2n(Cc2ccccc2)c1=O (stereo unspecified)	41.1
O=c1c2ccccc2nc(/C=C/c2ccc(Cl)cc2)n1-c1cccc(C(F)(F)F)c1	-68.1
CCCN(CCC)C1CCc2cccc(O)c2C1 (stereo unspecified)	15.7
CC(C)CCCC1(C)C=Cc2c(O)c3c(c(CCC(C)C)c2O1)OC12C(CC4CC1C(C)(C)OC2(CCC(C)C(=O)O)C4O)C3=O (stereo unspecified)	4.2
Cc1ccc(/C=C/C(=O)C2C(=O)N(C)C34CCCCC3C2c2ccccc2O4)cc1 (stereo unspecified)	0.4
O=C(c1cccs1)N1CC[C@@H]2OCCN(Cc3cccnc3)[C@@H]2C1	23.6
COc1cccc(NC(=O)c2cc3cccnc3n(Cc3ccc(F)cc3)c2=O)c1	25.1
Cc1nc2n(CCN3CCOCC3)c3ccccc3n2c1C(=O)c1cccs1	-1.2
CCN(CC)C(C)C(=O)c1ccccc1 (stereo unspecified)	20.7
Cc1nc(CN2CCC3(CC2)C(=O)Nc2ccccc23)cs1	i
C=CCN1CC[C@@H]2[C@@H]1CCN2c1cccc(C)n1	2.0
Cc1noc(C)c1CN1CC[C@@H]2C[C@@H](C(=O)NC(C)C)O[C@@H]2C1	-1.5
C[C@@H]1O[C@@H](O[C@H]2CC[C@]3(C=O)C4CC[C@]5(C)[C@@H](C6=CC(=O)OC6)CC[C@]5(O)C4CC[C@]3(O)C2)[C@H](O)[C@H](O)[C@H]1O (stereo partly specified)	-65.1
COCCNC(=O)[C@H]1C[C@H]2CCN(Cc3c(C)noc3C)C[C@H]2O1	-38.7
CN1C(=O)N(C)C2C1N(C)C(=O)N2C (stereo unspecified)	9.0
Cc1ccc(NC(=O)c2cc3cccnc3n(Cc3ccc(F)cc3)c2=O)cc1	85.0
CC(C)CN1C[C@@H]2CN(S(C)(=O)=O)c3ccccc3[C@H]2C1	-2.4
COCCN1CCC12CCN(C(=O)Cc1cccs1)C2 (stereo unspecified)	173.1
CO[C@H]1CN(CC2CC2)[C@H]2CCCO[C@@H]12	34.5
CC(CCc1ccccc1)NC(=O)c1cc2cccnc2n(Cc2ccccc2)c1=O (stereo unspecified)	-28.9
O=C(NCc1ccccc1F)c1c(O)c2cccnc2n(Cc2ccccc2)c1=O	-111.9*
O=C(c1nc(=O)[nH]c2ccccc12)N1CCCC2(CCNC2)C1 (stereo unspecified)	4.5
COc1ccc(F)c(-c2ccc3c(c2)CNCC3)c1	37.0

Compound activity: PubChem, Broad Institute
